Laboratory results from PubChem BioAssay (NCATS).
Active and inactive are the calls of the source. Calls follow the shape of the dose curve; as a rule, active = well fitted inhibition curve with a large enough effect; inconclusive = small, poorly fitted or top-dose-only effect; inactive = flat fitted curve, though single readings scatter.

molecular target: Luciferin 4-monooxygenase (Photinus pyralis) (UniProt P08659); experiment: Primary firefly luciferase (FLuc) qHTS assay for identification of artifact compounds. (AID 1845220); details: purified firefly luciferase, luminescence, 5 min; series mostly up to 54.1 µM; also: nearly all actives have a fitted effect of over 60% in size
Source text: PI: Alexander Tropsha Ph.D.
UNC Eshelman School of Pharmacy
University of North Carolina, Chapel Hill, North Carolina
Hits from high-throughput screening (HTS) of chemical libraries are often false positives due to their interference with the assay detection technology. In response to this problem, we generated the largest publicly available library of chemical liabilities and developed a free webtool to predict HTS artifacts, both of which are described herein. More specifically, we generated, curated, and integrated HTS datasets for thiol reactivity, redox activity, and luciferase (firefly and nano) activity. Using these curated datasets, we developed and validated several Quantitative Structure-Interference Relationship (QSIR) models to predict nuisance behavior. […] These models were employed for virtual profiling of the National Center for Advancing Translational Science's (NCATS) in-house library, and 256 compounds for each assay were selected for the experimental validation of nuisance behavior. The BA for these external predictions ranged from 58 to 78% for compounds within the applicability domains of the models. […] The models developed in this study, along with aggregation models previously developed by our group (SCAM Detective) were implemented in "Liability Predictor," an online tool which may be used as part of chemical library design or for triaging HTS hits. Both the models and the curated datasets are publicly available at https://liability.mml.unc.edu/.
SEQUENCE No. (e.g., 1, 2, 3, etc.); […] (e.g., Cells, Incubation, Reagent, etc.); VALUE; DESCRIPTION.
1; Reagent; 3 uL; Luciferase substrate mixture.
2; Compounds and control; 16 nL; Kalypsis pin tool (Wako USA) equipped with a 1536-well pin head.
4; Reagent; 1 uL; Luciferase enzyme.
6; Detection; Luminescence, ViewLux microplate reader.
NOTES (numbers refer to Sequence numbers above)
1. 3 uL of luciferase substrate mixture containing D-luciferin and ATP (final concentrations of 10 uM and 10 uM, respectively) in assay buffer (10 mM Mg-acetate, 0.01% Tween-20, 0.05% bovine serum albumin, 50 mM Tris acetate, pH 7.6) was dispensed into all wells of a 1536-well assay plate (solid-bottom white plate; Greiner Bio One, Monroe, NC).
2. A Wako Pin-tool (Wako Automation, Richmond, VA) was used to transfer 16 nL of compounds (consisting of 7-plates in qHTS format, final concentration range 18.3 nM to 114 uM) or control PTC124 (final concentration range 1.22 nM to 40 uM).
3. 15 min. incubation at room temperature protected from light.
4. 1 uL of luciferase enzyme (final concentration 10 nM, Photinus pyralis luciferase) or buffer was dispensed for a final assay volume of 4 uL.
5. Plates were centrifuged (121xg, 15 seconds) and incubated for 5 minutes.
6. Samples were read for luminescence on a ViewLux CCD imager (PerkinElmer). Data were normalized to no-enzyme (0% activity) and no-inhibitor (DMSO; 100%) controls and the resulting percent inhibition data were fitted to a 4-parameter Hill equation using NCATS in-house software.

Compound	outcome
C[C@]12CC[C@@H]3c4ccc(OC(=O)c5ccccc5)cc4CC[C@H]3[C@@H]1CC[C@@H]2O	inactive
CC1CC(OC(=O)C(O)c2ccccc2)CC(C)(C)C1 (stereo not drawn)	inactive
C=C1CC[C@H](O)CC1=C/C=C1\CCC[C@]2(C)[C@@H]([C@H](C)/C=C/[C@H](C)C(C)C)CC[C@@H]12	inactive
C=C1[C@H](CO)[C@@H](O)C[C@@H]1n1cnc2c(=O)[nH]c(N)nc21	inactive
CC(C)(C)c1ccc(CN2CCN(C(c3ccccc3)c3ccc(Cl)cc3)CC2)cc1 (stereo not drawn)	inactive
CCN(CC)CCOCCOC(=O)C(CC)(CC)c1ccccc1	inactive
COc1ccc(C[C@H](C)NC[C@@H](O)c2ccc(O)c(NC=O)c2)cc1	inactive
CO[C@H]1C[C@@H]2CC[C@@H](C)[C@@](O)(O2)C(=O)C(=O)N2CCCC[C@H]2C(=O)O[C@H]([C@H](C)C[C@@H]2CC[C@@H](OC(=O)C(C)(CO)CO)[C@H](OC)C2)CC(=O)[C@H](C)/C=C(\C)[C@@H](O)[C@@H](OC)C(=O)[C@H](C)C[C@H](C)/C=C/C=C/C=C/1C	inactive
C/C(=C\C(=O)OCCCCCCCCC(=O)O)C[C@@H]1OC[C@H](C[C@@H]2O[C@H]2[C@@H](C)[C@H](C)O)[C@@H](O)[C@H]1O	inactive
C[C@H]1O[C@@H](O[C@H]2[C@@H](O)C[C@H](O[C@H]3[C@@H](O)C[C@H](O[C@H]4CC[C@@]5(C)[C@H](CC[C@@H]6[C@@H]5C[C@@H](O)[C@]5(C)[C@@H](C7=CC(=O)OC7)CC[C@]65O)C4)O[C@@H]3C)O[C@@H]2C)C[C@H](O)[C@@H]1O	inactive
CC(=O)Nc1ccc(NC(=S)NC(=O)c2ccc(C(C)(C)C)cc2)cc1	inactive
N[C@@H](Cc1cc(I)c(Oc2ccc(O)c(I)c2)c(I)c1)C(=O)O	inactive
O=C(O)Cc1cc(I)c(Oc2ccc(O)c(I)c2)c(I)c1	inactive
